The supplement of paper PMC10981050
Values joined by “and” are separate entries in the source; they are usually repeats but may differ in a detail not shown here. Equal values may be shown once. Where a name gives a salt, the structure may show the parent alone.

Tests used:
Test in all cases: cell viability relative to vehicle control; higher = less cytotoxic
Conditions in all cases: 10 µM
K562 = system: K562
Method in brief: (§1)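 CRISPR-edited mutant clones and isogenic wild-type clones from four leukaemia lines were screened against Selleck bioactive, kinase and epigenetic probe libraries, with identity-inconsistent compounds excluded. Each compound was acoustically dispensed at a single 10 µM dose into 384-well plates holding 2000 cells in 50 µL medium per well. After 48 h the supernatant was removed and CellTiter-Glo luminescence was read. Viability was expressed as percent of the on-plate vehicle control and analysed in Genedata Screener.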

MARIMO = system: MARIMO
Method in brief: as §1

MOLM14 = system: MOLM14
Method in brief: as §1

OCI-AML2 = system: OCI-AML2
Method in brief: as §1

| SMILES | cell viability (K562; SRSF2 genotype: SRSF2 P95H/wt) | cell viability (K562; SRSF2 genotype: SRSF2 wt/wt) [%] | cell viability (MARIMO; SRSF2 genotype: SRSF2 P95H/wt) [%] | cell viability (MARIMO; SRSF2 genotype: SRSF2 wt/wt) [%] | cell viability (MOLM14; SRSF2 genotype: SRSF2 P95H/wt) [%] | cell viability (MOLM14; SRSF2 genotype: SRSF2 wt/wt) [%] | cell viability (OCI-AML2; SRSF2 genotype: P95H/wt) [%] | cell viability (OCI-AML2; SRSF2 genotype: wt/wt) [%] |
| --- | --- | --- | --- | --- | --- | --- | --- | --- |
| CC(C)=CCC[C@](C)(O[C@@H]1O[C@H](CO[C@@H]2OC[C@H](O)[C@H](O)[C@H]2O)[C@@H](O)[C@H](O)[C@H]1O)[C@H]1CC[C@]2(C)[C@@H]1[C@H](O)C[C@@H]1[C@@]3(C)CC[C@H](O[C@@H]4O[C@H](CO)[C@@H](O)[C@H](O)[C@H]4O[C@@H]4O[C@H](CO)[C@@H](O)[C@H](O)[C@H]4O)C(C)(C)[C@@H]3CC[C@]12C [Ginsenoside Rb2] | 86% and 89.7% | 84 | 88.4 | 98.1 | 92.2 | 87.7 | 83.2 | 101 |
| Cc1ccc(Nc2ncc3c(n2)N(C)C(=O)N(c2cc(NC(=O)c4cccc(C(F)(F)F)c4)ccc2C)C3)cn1 | 57.3% and 59.5% | 43.1 | 38.1 | 37.4 | 17.9 | 17.5 | 40.8 | 35.2 |
| COCCNc1cc(NC(=O)N2CCCc3cc(CN4CCN(C)CC4=O)c(C=O)nc32)ncc1C#N | 94% and 103% | 89.4 | 96.9 | 106 | 100 | 98.2 | 112 | 109 |
| CCCCCCCCCCCCCCCCCCCCCCCCCCCCO [1-Octacosanol] | 107% and 110% | 98.7 | 109 | 106 | 100 | 106 | 96.2 | 108 |
| Brc1ccc2[nH]ccc2c1 [5-Bromoindole] | 107% and 100% | 107 | 95.7 | 98 | 99.5 | 103 | 102 | 115 |
| CC(=O)OC1CC2CCC1(C)C2(C)C (stereo unspecified) [Bornyl acetate] | 109% and 107% | 114 | 107 | 107 | 98.8 | 104 | 110 | 107 |
| O=C(/C=C/c1ccc2ccccc2n1)c1ccncc1 | 6.76% and 0.53% | 0.42 | 0.28 | 0.4 | 0.4 | 0.45 | 0.31 | 0.36 |
| OC1CCC(Oc2cccc3cnc(Nc4ccc5nc[nH]c5c4)nc23)CC1 (stereo unspecified) | 40.6% and 46.8% | 32.7 | 11.5 | 4.14 | 1.38 | 0.57 | 1.67 | 16.3 |
| CC[C@H]1OC(=O)[C@H](C)[C@@H](O[C@H]2C[C@@](C)(OC)[C@@H](O)[C@H](C)O2)[C@H](C)[C@@H](O[C@@H]2O[C@H](C)C[C@H](N(C)C)[C@H]2O)[C@](C)(O)C[C@@H](C)/C(=N\OCOCCOC)[C@H](C)[C@@H](O)[C@]1(C)O [Roxithromycin (Roxl-150)] | 104% and 106% | 94.9 | 103 | 105 | 101 | 100 | 93.6 | 105 |
| O=C(O)[C@@]1(CCCCCCOc2ccc(Cl)cc2)CO1 [Etomoxir (Na salt)] | 113% and 110% | 115 | 104 | 110 | 106 | 108 | 107 | 96.8 |
| O=C(O)c1cc(O)cc(Cl)c1 [3-chloro-5-hydroxybenzoic Acid] | 104% and 101% | 103 | 96.3 | 95.1 | 105 | 107 | 96.9 | 109 |
| Nc1cc(F)ccc1NC(=O)/C=C/c1cnn(C/C=C/c2ccccc2)c1 | 89.5% and 93.8% | 83.6 | 77.8 | 100 | 90.5 | 94.2 | 104 | 87.4 |
| CC(=O)c1cc(O)ccc1O [2',5'-Dihydroxyacetophenone] | 90.6% and 97.4% | 97.7 | 94.6 | 87.5 | 103 | 97.6 | 94.7 | 101 |
| CCOC(=O)C1=C(N)Oc2ccc(Cl)cc2C1C(C#N)C(=O)OCC (stereo unspecified) | 85.4% and 84.9% | 65.4 | 56.6 | 55.8 | 64.2 | 93.2 | 63.7 | 64.2 |
| C[C@H](O)[C@H](O)[C@@H](O)[C@@H](O)C=O [L (+)-Rhamnose Monohydrate] | 99.9% and 97.2% | 100 | 102 | 106 | 99 | 105 | 99.3 | 94.1 |
| O=c1[nH]cnc2ccccc12 [4-Hydroxyquinazoline] | 99.8% and 93.6% | 96.8 | 93.8 | 92.2 | 106 | 95.5 | 99.6 | 92.6 |
| O=C(Oc1coc(CSc2ncccn2)cc1=O)c1ccc([N+](=O)[O-])cc1 | 88.1% and 95.5% | 100 | 98.3 | 98.7 | 96.5 | 97.4 | 97.9 | 81.8 |
| CC(C)c1cnn2c(NCc3ccccc3-n3cccn3)nc(OC3CCCNC3)nc12 (stereo unspecified) | 5.8% and 12.8% | 9.75 | 0.54 | 0.75 | 0.56 | 0.56 | 0.46 | 1.89 |
| COc1ccc2c(c1)c(C1=C(c3c[nH]c4ccccc34)C(=O)NC1=O)cn2CCCN(C)C | 84.2% and 80.9% | 74.5 | 69.8 | 85.8 | 30.9 | 25.9 | 31.8 | 49.9 |
| O=C1NC(=O)/C(=C/c2ccc3nccc(-c4ccncc4)c3c2)S1 | 62.8% and 84% | 69.7 | 54.6 | 50.5 | 40.1 | 42 | 25.4 | 28.8 |
| O=C(O)c1ccco1 [2-Furoic acid] | 95.7% and 95.1% | 103 | 95.9 | 108 | 98.5 | 101 | 97.5 | 102 |

| SMILES | cell viability (K562; SRSF2 genotype: SRSF2 P95H/wt) | cell viability (K562; SRSF2 genotype: SRSF2 wt/wt) [%] | cell viability (MARIMO; SRSF2 genotype: SRSF2 P95H/wt) [%] | cell viability (MARIMO; SRSF2 genotype: SRSF2 wt/wt) [%] | cell viability (MOLM14; SRSF2 genotype: SRSF2 P95H/wt) [%] | cell viability (MOLM14; SRSF2 genotype: SRSF2 wt/wt) [%] | cell viability (OCI-AML2; SRSF2 genotype: P95H/wt) [%] | cell viability (OCI-AML2; SRSF2 genotype: wt/wt) [%] |
| --- | --- | --- | --- | --- | --- | --- | --- | --- |
| Oc1ccc(-c2nc(-c3ccc(F)cc3)c(-c3ccncc3)[nH]2)cc1 | 89.5% and 96.2% | 93.5 | 101 | 113 | 97.9 | 97.3 | 99.7 | 106 |
| CCCC(CCC)C(N)=O [Valpromide] | 96.1% and 94.6% | 100 | 99.5 | 101 | 102 | 99.5 | 95 | 107 |
| Cc1cc(Nc2cc(N3CCN(C)CC3)nc(/C=C/c3ccccc3)n2)n[nH]1 [ENMD-2076 L-(+)-Tartaric acid] | 22.5% and 29.7% | 22.9 | 34.8 | 30.7 | 2.93 | 6.51 | 7.71 | 14.7 |
| Cc1cc(Nc2cc(CN3CCOCC3)c3nc(C)c(Cc4ccc(Cl)cc4F)n3n2)n[nH]1 | 88.8% and 88% | 84 | 73.1 | 110 | 19.7 | 16.5 | 34.7 | 53 |
| CC(C)(C)c1cc(NC(=O)Nc2ccc(Oc3ccnc4[nH]c(=O)cnc34)cc2F)n(-c2ccccc2)n1 | 30% and 44% | 25.7 | 14.6 | 9.05 | 7.07 | 2.65 | 6.64 | 15.8 |
| Cc1cccc(Nc2cc(Cl)nc(SCC(=O)O)n2)c1C | 95.6% and 95.5% | 97.2 | 98.9 | 99.9 | 95.9 | 98.5 | 90.3 | 94.4 |
| O=C(/C=C/c1cccc(S(=O)(=O)Nc2ccccc2)c1)NO [Belinostat (PXD101)] | 1.83% and 15.8% | 5.17 | 8.17 | 13.7 | 0.86 | 0.57 | 2.66 | 4.34 |
| Cc1cc(=O)oc2ccc(O)cc12 [6-Hydroxy-4-methylcoumarin] | 111% and 101% | 107 | 107 | 97 | 101 | 103 | 96 | 104 |
| CCCc1nc(C)c2c(=O)[nH]c(-c3cc(S(=O)(=O)N4CCN(CC)CC4)ccc3OCC)nn12 [Vardenafil Hydrochloride Trihydrate (Vivanza] | 99.1% and 107% | 97.1 | 110 | 108 | 105 | 106 | 135 | 115 |
| COc1cc(C=O)c([N+](=O)[O-])cc1OC | 104% | 110 | 95.3 | 92.6 | 95.8 | 109 | 111 | 125 |
| CCN(CC)CC(O)CNc1ccc(NCC2CO2)c2c1C(=O)c1ccccc1C2=O (stereo unspecified) | 1.64% and 0.64% | 3.62 | 1.76 | 2.11 | 2.26 | 0.31 | 0.66 | 0.95 |
| CCCCOc1c(C(=O)c2c(F)cc(C)cc2F)c[nH]c2nncc1-2 | 104% and 105% | 114 | 72.6 | 84.8 | 68.8 | 87.7 | 57.1 | 59.5 |
| Cc1cc(O)c(C(=O)CCC(C)C)c(=O)o1 [Pogostone] | 104% and 98.3% | 101 | 95.7 | 106 | 96.5 | 99.5 | 95.9 | 99.5 |
| CC/C=C(\C(=O)N[C@@H]1C(=O)N2C(C(=O)OCOC(=O)C(C)(C)C)=C(COC(N)=O)CS[C@H]12)c1csc(N)n1 [Cefcapene Pivoxil Hydrochloride] | 101% and 102% | 109 | 93.2 | 103 | 97.3 | 105 | 114 | 106 |
| O=C1c2ccccc2C(=O)c2c1ccc(O)c2O [Alizarin] | 101% and 104% | 101 | 103 | 99.5 | 97 | 102 | 101 | 93 |
| NS(=O)(=O)c1ccc(NC(=O)Nc2ccc(F)cc2)cc1 | 99.9% and 107% | 107 | 115 | 113 | 110 | 108 | 99.6 | 95 |
| Nc1ccccc1NC(=O)c1ccc(CNc2nccc(-c3cccnc3)n2)cc1 [Mocetinostat (MGCD0103)] | 4.12% and 14.8% | 10.5 | 7.4 | 9.28 | 0.6 | 0.42 | 0.44 | 3.29 |
| Nc1nc(=S)c2ncn([C@H]3C[C@H](O)[C@@H](CO)O3)c2[nH]1 | 29.9% and 33.4% | 29.9 | 56.1 | 44.8 | 44.1 | 31.7 | 22.8 | 27.8 |
| COc1cc2nccc(Oc3ccc(NC(=O)c4cn(C(C)C)c(=O)n(-c5ccc(F)cc5)c4=O)cc3F)c2cc1OC | 30.1% and 27.1% | 48.2 | 102 | 102 | 27.7 | 43.7 | 70.4 | 80.4 |
| CCOC(=O)[C@H](CCc1ccccc1)N[C@@H](C)C(=O)N1C(=O)N(C)C[C@H]1C(=O)O [Imidapril HCl] | 93.9% and 85.6% | 90.9 | 84.9 | 94.4 | 95.1 | 95.2 | 108 | 87.7 |
| COc1cc2ncnc(Oc3cccc(NC(=O)Nc4cc(C(C)(C)C(F)(F)F)on4)c3)c2cc1OC | 23.5% and 40.4% | 24.8 | 79.4 | 85 | 33.8 | 23.7 | 60.3 | 61.5 |
